KCNQ2 pot: potentiators of rat KCNQ2 potassium channel; CHO-K1 KCNQ2, FluxOR thallium flux fluorescence; hits give high values; B-score at 10 µM; actives 0.54% (n = 310,000);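 active = fluorescence ratio B-score at least 3 SD of library B-scores, with initial fluorescence B-score within 3 of them, cut at about 5.3 in these data; same plate scores as AID 2156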;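 also: B-score of peak minus minimum over baseline fluorescence ratio after K+ and Tl+ stimulus; positive B-score means potentiation of KCNQ2 with more thallium influx and brighter signal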
Target sequence (O88943 whole entry, looked up): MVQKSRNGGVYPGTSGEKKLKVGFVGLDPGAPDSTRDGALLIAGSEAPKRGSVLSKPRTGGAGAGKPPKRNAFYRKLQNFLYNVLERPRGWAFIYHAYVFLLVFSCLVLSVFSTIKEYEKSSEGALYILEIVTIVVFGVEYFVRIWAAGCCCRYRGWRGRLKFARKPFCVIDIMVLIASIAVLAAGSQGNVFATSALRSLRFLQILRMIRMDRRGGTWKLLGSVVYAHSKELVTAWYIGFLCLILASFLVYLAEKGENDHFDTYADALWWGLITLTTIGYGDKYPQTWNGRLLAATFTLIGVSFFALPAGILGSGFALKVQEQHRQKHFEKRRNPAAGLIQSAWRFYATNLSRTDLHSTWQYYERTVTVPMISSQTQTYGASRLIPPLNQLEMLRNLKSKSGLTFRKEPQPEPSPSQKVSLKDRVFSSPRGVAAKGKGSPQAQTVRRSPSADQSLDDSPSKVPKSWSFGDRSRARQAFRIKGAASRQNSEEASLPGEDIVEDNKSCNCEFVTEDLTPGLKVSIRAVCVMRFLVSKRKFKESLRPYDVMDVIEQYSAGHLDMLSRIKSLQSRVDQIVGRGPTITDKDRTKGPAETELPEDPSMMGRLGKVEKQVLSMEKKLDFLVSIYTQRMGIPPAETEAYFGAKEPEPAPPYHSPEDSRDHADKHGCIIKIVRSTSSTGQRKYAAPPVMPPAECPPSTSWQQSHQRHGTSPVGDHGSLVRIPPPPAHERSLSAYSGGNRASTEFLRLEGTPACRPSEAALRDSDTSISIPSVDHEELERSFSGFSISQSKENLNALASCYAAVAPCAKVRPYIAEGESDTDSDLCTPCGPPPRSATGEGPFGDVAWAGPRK
KCNQ2 block: rat KCNQ2 potassium channel inhibitors, primary screen, cell-based, CHO-K1, FluxOR thallium flux, B-score; Potassium voltage-gated channel subfamily KQT member 2 (Rattus norvegicus), O88943; 20 min; hits give low values; B-score at 10 µM; actives 1.1% (n = 310,000); AID 2156, 2009;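 active = fluorescence ratio B-score at most minus 3 library SDs, with starting brightness B-score within 2 library SDs, cut at about -5.5 in these data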
Kir21 conf inh: mouse Kir2.1 channel blockers, retest, confirmation, cell-based, FluxOR thallium flux, duplicate | shares compounds with KCNQ2 pot | Kir2.1-expressing cells, FluxOR thallium flux fluorescence; hits give low values | Tl flux remaining, % of negative control (hits give low values), % at 10 µM | actives 41% (n = 2,300) | AID 2032, 2009;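 active = Primary-screen hit whose thallium flux fell at least 3 control SD below untreated wells in both duplicates, with normal baseline fluorescence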;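 also: 0% = blank wells without stimulus and 100% = stimulated no-compound controls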
HEK293 Tl flux: alters thallium flux in parental HEK293 cells, Kir2.1 counter-screen; shares compounds with KCNQ2 pot; FluxOR thallium flux fluorescence; 0% = unstimulated blank wells; FluxOR signal as % of negative control (100 = no effect), % at 10 µM; actives 19% (n = 2,300);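 active = dye signal at least 3 control SD above or below untreated wells in both duplicates, raw fluorescence within 3, either direction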;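 also: percent is based on the flux ratio of peak minus minimum fluorescence over baseline F0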
CHO-K1 Tl ctr: nonspecific thallium flux increase in parental CHO-K1, confirmation, counter-screen for KCNQ2 potentiator project, cell-based, FluxOR thallium flux, duplicate; shares compounds with KCNQ2 pot; parental CHO-K1 cells, FluxOR thallium flux fluorescence; zero = vehicle mean+3SD, 100% = vehicle-minus-blank window; activity increase over 3SD of controls, % at 10 µM; actives 43% (n = 1,200); AID 2282, 2010;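 active = signal rise of at least 3 SD above the untreated control mean, in both duplicate wells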;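 also: counter screen of KCNQ2 potentiator hits so any rise reflects channel-independent effects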
KCNQ1 sel pot: human KCNQ1 channel potentiation off-target, confirmation, selectivity assay for KCNQ2 potentiator project, cell-based, CHO, FluxOR thallium flux | CHO KCNQ1 stable, FluxOR thallium flux fluorescence; beyond 3SD, as % of vehicle-control signal | actives 28% (n = 1,200) | shares compounds with KCNQ2 pot | activation over 3SD threshold, % at 10 µM;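 active = fluorescence ratio rise of at least 3 SD of vehicle wells above their mean, in both replicate wells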;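 also: 0% = vehicle mean plus 3 SD and 100% = vehicle minus unstimulated blank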
KCNQ2 pot conf: rat KCNQ2 channel potentiators, confirmation, cell-based, CHO, FluxOR thallium flux, duplicate; actives 68% (n = 1,200); shares compounds with KCNQ2 pot; AID 2287, 2010; CHO-KCNQ2 cells, FluxOR thallium flux fluorescence; potentiation, less the hit threshold, % at 10 µM;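 active = fluorescence ratio rising 3 SD or more over the vehicle control mean in both replicates, plus primary screen hit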;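 also: peak minus minimum thallium fluorescence divided by baseline after K/Tl stimulus; 0% = vehicle mean plus 3 SD and 100% = vehicle minus unstimulated blank difference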
Kir21 spec: mouse Kir2.1 channel activation off-target, confirmation, selectivity assay for KCNQ2 potentiator project, cell-based, HEK293, FluxOR thallium flux | activity over 3SD threshold, % at 10 µM | actives 2% (n = 1,200) | shares compounds with KCNQ2 pot | HEK293 Kir2.1, FluxOR thallium flux fluorescence;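 active = fluorescence ratio rise of at least 3 SD above the vehicle-control mean, seen in both replicates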;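 also: 0% = vehicle mean plus 3 SD and 100% = vehicle minus no-stimulus blank window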
KCNQ2 W236L MoA: potentiators of retigabine-insensitive KCNQ2 W236L, mechanism study for KCNQ2 potentiator project, cell-based, rat KCNQ2 W236L, CHO, automated patch clamp; shares compounds with KCNQ2 pot; automated patch clamp current; current increase over 3SD of negative controls (%), hits give high values, % at 25 µM; actives 10% (n = 940); AID 2558, 2010;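 active = current increase at least 3 SD of the untreated controls above them in both duplicate recordings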
The depositor's hits bear a star; i = inactive; x = not tested or not shown. A selection: hits, their analogues and other compounds. The true share with any hit is near 1.6%.

SMILES	KCNQ2 pot	KCNQ2 block	Kir21 conf inh	HEK293 Tl flux	others
N#Cc1c(Cc2cccc3ccccc23)nn(CCO)c1N	1.8	i	x	x
Cc1ccc(-n2cccc2C(=S)N=P(N(C)C)(N(C)C)N(C)C)cc1	x	i	i	i
CCOC(=O)COc1c(OC)cc(Cl)cc1C1Nc2ccccc2C(=O)N1c1ccc(F)cc1 (centres undefined)	x	i	x	x
Cc1ccc(-c2nc(CSCC(=O)N3CCN(c4ccccn4)CC3)c(C)o2)cc1	x	i	x	x
CSc1nnc(NC(=O)c2ccco2)s1	1.6	i	x	x
CN(C(=S)Nc1ccc(F)cc1)C(c1ccccc1)c1ccccc1	x	i	x	x
O=C(Nc1ccc(S(=O)(=O)NC2=NCCCCC2)cc1)c1cc(S(=O)(=O)N2CCOCC2)ccc1F	0.54	i	x	x
CCN(CC)C(=O)CSc1nc2c(c(-c3cccnc3)c1C#N)CCCC2	0.88	i	x	x
CC(C)(Oc1ccc(Cl)cc1)C(=O)O	0.32	i	x	x
CCN(Cc1ccccc1)C(=O)C1CCN(CC2CC=CCC2)CC1 (centres undefined)	x	i	x	x
CCn1c(COc2ccc(=O)n(-c3ccccc3)n2)nnc1SCc1ccc(C)cc1	x	i	x	x
Cc1c(C(=O)O)cccc1-c1ccc(C=O)o1	x	i	x	x
COc1ccc(C(CCNCc2ccc(OC(C)C)cc2)c2ccccc2OC)cc1 (centres undefined)	-6.5	-6.5*	29%*	i
CC(OC(=O)c1cc(=O)[nH]c2ccccc12)C(=O)Nc1ccccc1F (centres undefined)	x	i	x	x
O=C(CN1C(=O)CCSc2ccc(S(=O)(=O)N3CCCC3)cc21)NCc1ccccc1Cl	x	i	x	x
COc1ccc(C(=O)/C=C/c2cccc(OCc3ccccc3)c2)cc1CSCC(=O)O	x	i	74%*	i
CN1CCN(C(=O)CSc2nc(-c3cccs3)ccc2C#N)CC1	0.12	i	x	x
COc1cccc(N2CCN(c3ccc([N+](=O)[O-])cn3)CC2)c1	0.54	i	x	x
N=c1c2c(ncn1CCCO)Oc1c(ccc3ccccc13)C2c1ccccc1 (centres undefined)	x	i	x	x
O=C(NC(=S)N1CCOCC1)c1ccc([N+](=O)[O-])cc1	x	i	x	x
O=C(COc1c(Br)cc(Br)c2cccnc12)N1CCCCC1	4.6	i	x	x
CCOC(=O)C(=CNc1ccc(NC2=NCC(C)(C)S2)cc1)C(=O)OCC	x	i	58%*	i
CSc1ccc(CN2CCC(Cc3ccccc3)CC2)cc1	x	i	18%*	i
Cc1cc(C)cc(NC(=O)C2CC3CCC2C3)c1 (centres undefined)	0.29	i	x	x
CC1(CCC(=O)N2CCCC(Nc3ccc(F)cc3)C2)CC1 (centres undefined)	x	i	51%*	i
SMILES	KCNQ2 pot	KCNQ2 block	Kir21 conf inh	HEK293 Tl flux	others
N/C(=N\OC(=O)Nc1ccccc1)c1cccc(C(F)(F)F)c1	11*	i	i	i	CHO-K1 Tl ctr=-14;KCNQ1 sel pot=9.0*;KCNQ2 pot conf=23*;Kir21 spec=-28;KCNQ2 W236L MoA=i
CN(C(=O)c1cccc(COc2ccc(Cl)cc2Cl)c1)c1ccccc1	x	i	i	i
CC(c1ccco1)N(C(=O)c1ccccc1F)c1ccccn1 (centres undefined)	0.26	i	x	x
O=C(C1=C[C@@H](C2CC2)C[C@@H](OCCCCO)O1)N1CCN(Cc2ccccc2)CC1	x	i	x	x
Fc1ccc(-c2csc(NC(=S)Nc3ccccc3)n2)cc1	8.8*	i	i	i	CHO-K1 Tl ctr=26*;KCNQ1 sel pot=-15;KCNQ2 pot conf=-9;Kir21 spec=-36;KCNQ2 W236L MoA=i
COc1cc(CNc2ccc(CNc3ncn[nH]3)cc2)cc(Cl)c1OCc1ccccc1	1.1	i	x	x
CCCC1=C(C(=O)OCC)C(c2sccc2C)n2ncnc2N1 (centres undefined)	1.5	i	x	x
Cc1cccc(OCC(=O)NNC(=O)C2CCN(c3ncnc4sc(C)c(C)c34)CC2)c1	x	i	x	x
CCOc1cc(CNCc2ccncc2)cc(Br)c1OCc1ccccc1F	x	i	52%*	i
Cn1cc(C(C[N+](=O)[O-])c2ccccc2)c2ccccc21 (centres undefined)	x	i	x	x
Cc1c(N=NC2=C(O)CC(C)(C)CC2=O)cc2c(c1[N+](=O)[O-])C(C)(C)CC2(C)C	6.7*	i	i	i	CHO-K1 Tl ctr=42*;KCNQ1 sel pot=-11;KCNQ2 pot conf=0;Kir21 spec=-31;KCNQ2 W236L MoA=i
CC(C)(C)C(=O)NC(=S)Nc1ccc(F)cc1	0.27	i	x	x
COc1cccc(NC(=O)c2nc(S(C)(=O)=O)ncc2Cl)c1	x	i	63%*	64%*
CCC(C)c1ccc(C(C)NC(=S)NC2CCCCC2)cc1 (centres undefined)	13*	i	x	x	CHO-K1 Tl ctr=57*;KCNQ1 sel pot=37*;KCNQ2 pot conf=34*;Kir21 spec=-50;KCNQ2 W236L MoA=i
COc1ccc(C2C(C#N)=C(N)N(c3sc4c(c3C#N)CCCC4)C3=C2C(=O)CC(C)(C)C3)cc1 (centres undefined)	x	i	x	x
CCS(=O)(=O)c1ccc2oc(SCC(=O)NC(C)C3CC4CCC3C4)nc2c1 (centres undefined)	10*	i	i	i	CHO-K1 Tl ctr=-17;KCNQ1 sel pot=-14;KCNQ2 pot conf=21*;Kir21 spec=-37;KCNQ2 W236L MoA=i
CC(C)CC(=O)Nc1nnc(SCC(=O)Nc2nccs2)s1	0.62	i	x	x
c1ccc(-c2nc(N3CCCCC3)nc3ccccc23)cc1	x	i	x	x
NS(=O)(=O)c1ccc2nc(NC(=O)c3ccncc3)sc2c1	0.49	i	x	x
CC[n+]1c(/C=C/c2ccc(N(C)C)cc2)ccc2ccccc21	-9.3	-9.3*	i	i
